PubChem BioAssay (Tox21)
“And” between values parts separate entries of the source, which are not always exact repeats. Identical values can stand only once. Records with an inconclusive call do not appear. Where a call stands in place of a potency, no number is given. The source holds several records for some structures; these can differ, active in one and inactive in another. The source made the active and inactive calls. Calls come from the whole dose curve; as a rule, active = well fitted inhibition curve with a large enough effect in the repeat runs; inconclusive = weak or mixed curves, or effect the other way; inactive = no such curve, though single readings can be large or run the other way.
Potency is the fitted concentration of half-maximal effect.

Assay: qHTS assay to identify small molecule antagonists of the retinoic acid receptor (RAR) signaling pathway (AID 1159552; note: nearly all actives have a fitted effect of over 50% in size)
Conditions: C3RL4 RARE luciferase reporter, retinol-stimulated, 6 h; series mostly up to 92.4 µM
Method in brief: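 Luminescent RARE reporter read-out in C3RL4 cells: 6 hr co-treatment at 37 C of test compounds with retinol at 1 uM final. Cells plated overnight beforehand; luciferase reagent incubated 30 min at room temperature before reading.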
In the case of NCCNc1cccc2ccccc12, the Potency is reported as 30.6 µM (active) and 23.7 µM (active). In the case of CC(C)CC(C)CC(O)CC(C)C (stereo not drawn), the Potency is reported as “inactive”. In the case of CC1=C(/C=C/C(C)=C/C=C/C(C)=C/C(=O)O)C(C)(C)CCC1, the Potency is reported as “inactive”. With NC(N)=NC(N)=NCCc1ccccc1 the Potency was “inactive”. With COc1cc2c(c(OC)c1OC)-c1ccc(OC)c(=O)cc1[C@@H](NC(C)=O)CC2 the Potency was “inactive”. In the case of Cc1cccc(C)c1O, the Potency is reported as “inactive”. With NC(=O)N1c2ccccc2C=Cc2ccccc21 the Potency was “inactive”. In the case of C=CCOC(=O)CC(C)C, the Potency is reported as “inactive”. For CCN(CC)CCOC(=O)c1ccc(N)cc1, the Potency was “inactive”. With CC(=O)Oc1ccccc1C(=O)O the Potency was “inactive”. With Nc1ccc(N=Nc2ccccc2)c(N)n1 the Potency was “inactive”. In the case of O=C1CCCCCN1, the Potency is reported as “inactive”. In the case of CN(C)Cc1cc(CN(C)C)c(O)c(CN(C)C)c1, the Potency is reported as “inactive”. In the case of C/C=C/c1ccc(O)c(OC)c1, the Potency is reported as “inactive”. With CC(C)(C)CC(C)(C)c1ccc(O)c(-n2nc3ccccc3n2)c1 the Potency was “inactive”. With N[C@@H](Cc1c[nH]c2ccc(O)cc12)C(=O)O the Potency was “inactive”. In the case of C1CNCCN1, the Potency is reported as “inactive”. For OC[C@@H](O)[C@@H](O)[C@H](O)[C@H](O)CO, the Potency was “inactive”. In the case of C#C[C@]1(O)CC[C@H]2[C@@H]3CCc4cc(O)ccc4[C@H]3CC[C@@]21C, the Potency is reported as “inactive”. With NC(=O)c1ccc([N+](=O)[O-])cc1Cl the Potency was “inactive”. In the case of COc1ccccc1NC(=O)CC(C)=O, the Potency is reported as “inactive”. In the case of O=C1OC(c2ccc(O)cc2)(c2ccc(O)cc2)c2ccccc21, the Potency is reported as 48.6 µM (active) and inactive. With C[C@]12CC[C@@H]3c4ccc(O)cc4C[C@@H](CCCCCCCCCS(=O)CCCC(F)(F)C(F)(F)F)[C@H]3[C@@H]1CC[C@@H]2O (stereo partly drawn) the Potency was “inactive”.
